Assay results published in PubChem BioAssay AID1159580 (chemical genetic matrix, 2015).
Where “and” joins values, the source holds several entries; their conditions need not be identical. Equal values may be shown once. Out of some 5,500 compounds screened, about 2,000 (36%) were called active. Roughly 18% stayed inconclusive and do not appear here. No stated cut-off is given here; in the data, active means normalized growth mostly below about 0.91 (no sharp cut-off); inconclusive means no clear call, values can overlap the other calls; inactive means mostly above about 0.92. The list shows a part of the results.

Test: chemical genetic growth profiling, strain panel (AID 1159580);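 further: tested at 20 µM; growth read once vehicle control cultures reached saturation at 30 °C; 1 = growth at the plate median or of vehicle wells; lower values mean less growth of the strain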
Conditions: S. cerevisiae deletion strains, growth OD

Measured: normalized growth

Nc1ncnc2c1ncn2[C@@H]1O[C@H](CO)[C@@H](O)[C@H]1O
inactive: locus YAL021C, strain ccr4, active compounds read low 0.97 | locus YAL026C, strain drs2, active compounds read low 0.989 | locus YAL030W, strain snc1, active compounds read low 0.995 | locus YBL061C, strain skt5, active compounds read low 0.98 | locus YBR009C, strain hhf1, active compounds read low 0.987 | locus YBR021W, strain FUR4, active compounds read low 1.13 | locus YBR023C, strain chs3, active compounds read low 0.972 | locus YBR171W, strain sec66, active compounds read low 0.968 | locus YBR229C, strain ROT2, active compounds read low 0.951 | locus YBR231C, strain swc5, active compounds read low 1 | locus YBR279W, strain paf1, active compounds read low 0.991 | locus YCL011C, strain gbp2, active compounds read low 0.975 | locus YCL016C, strain dcc1, active compounds read low 0.953 | locus YCL029C, strain bik1, active compounds read low 0.972 | locus YCL061C, strain MRC1, active compounds read low 0.966 | locus YCL069W, strain vba3, active compounds read low 0.985 | locus YCR088W, strain abp1, active compounds read low 0.994 | locus YDL005C, strain med2, active compounds read low 0.992 | locus YDL035C, strain GPR1, active compounds read low 0.987 | locus YDL040C, strain nat1, active compounds read low 0.99 | locus YDL074C, strain BRE1, active compounds read low 1.02 | locus YDL101C, strain DUN1, active compounds read low 0.97 | locus YDL134C, strain PPH21, active compounds read low 0.983 | locus YDL185W, strain tfp1, active compounds read low 0.955 | locus YDL192W, strain arf1, active compounds read low 0.982 | locus YDR001C, strain nth1, active compounds read low 0.986 | locus YDR069C, strain doa4, active compounds read low 1.02 | locus YDR101C, strain arx1, active compounds read low 1.03 | locus YDR137W, strain rgp1, active compounds read low 0.96 | locus YDR159W, strain sac3, active compounds read low 0.994 | locus YDR162C, strain NBP2, active compounds read low 0.948 | locus YDR195W, strain ref2 1.01 | locus YDR297W, strain sur2, active compounds read low 0.985 | locus YDR318W, strain mcm21, active compounds read low 0.973 | locus YDR334W, strain swr1, active compounds read low 0.986 | locus YDR335W, strain msn5, active compounds read low 0.987 | locus YDR388W, active compounds read low 0.948 | locus YDR392W, strain spt3, active compounds read low 0.904 | locus YDR502C, strain sam2, active compounds read low 0.997 | locus YEL003W, strain gim4, active compounds read low 0.994 | locus YEL037C, strain rad23, active compounds read low 0.99 | locus YEL061C, strain CIN8 (second series), active compounds read low 0.987 | locus YEL061C, strain CIN8, active compounds read low 0.986 | locus YER015W, strain faa2, active compounds read low 0.986 | locus YER016W, strain bim1, active compounds read low 0.997 | locus YER110C, active compounds read low 0.975 | locus YER111C, strain swi4, active compounds read low 0.977 | locus YER155C, strain BEM2 (second series), active compounds read low 1.01 | locus YER155C, strain BEM2, active compounds read low 0.974 | locus YER167W, strain BCK2, active compounds read low 0.988 | locus YFR010W, strain ubp6, active compounds read low 0.99 | locus YGL078C, strain dbp3, active compounds read low 0.986 | locus YGL086W, strain mad1, active compounds read low 1.03 | locus YGL167C, strain pmr1, active compounds read low 0.981 | locus YGL173C, strain kem1, active compounds read low 0.98 | locus YGL227W, strain vid30, active compounds read low 0.987 | locus YGL240W, strain doc1, active compounds read low 0.989 | locus YGL248W, strain PDE1, active compounds read low 0.979 | locus YGL253W, strain hxk2, active compounds read low 0.988 | locus YGR135W, strain pre9, active compounds read low 0.975 | locus YGR229C, strain SMI1, active compounds read low 1 | locus YGR252W, strain gcn5, active compounds read low 0.959 | locus YHR013C, strain ard1, active compounds read low 0.955 | locus YHR027C, strain rpn1, active compounds read low 0.981 | locus YHR030C, strain SLT2, active compounds read low 0.994 and 1.01 | locus YHR079C, strain IRE1 (second series), active compounds read low 0.982 | locus YHR079C, strain IRE1, active compounds read low 1.03 | locus YHR094C, strain hxt1, active compounds read low 0.97 | locus YHR129C, strain ARP1, active compounds read low 0.995 | locus YHR142W, strain chs7, active compounds read low 0.939 | locus YHR200W, strain rpn10, active compounds read low 0.986 | locus YIL066C, strain RNR3, active compounds read low 0.978 | locus YIL073C, strain SPO22, active compounds read low 0.947 | locus YIL125W, strain kgd1, active compounds read low 0.98 | locus YIR030C, strain dcg1, active compounds read low 0.976 | locus YJL092W, strain hpr5, active compounds read low 0.984 | locus YJL095W, strain BCK1 (second series), active compounds read low 0.987 | locus YJL095W, strain BCK1, active compounds read low 0.983 and 1.02 | locus YJL115W, strain asf1, active compounds read low 0.987 | locus YJL129C, strain trk1, active compounds read low 0.972 | locus YJL134W, strain LCB3, active compounds read low 0.985 | locus YJL154C, strain vps35, active compounds read low 0.999 | locus YJL164C, strain tpk1, active compounds read low 0.981 | locus YJL166W, strain qcr8, active compounds read low 0.969 | locus YJL168C, strain set2, active compounds read low 0.99 | locus YJL187C, strain SWE1 (second series), active compounds read low 0.968 | locus YJL187C, strain SWE1, active compounds read low 0.992 | locus YJR043C, strain POL32, active compounds read low 0.992
